Screening results as filed in PubChem.
The list is not random: actives were taken first. Their share in the collection is about 3.4%.
PP1 counter = PP1-alpha phosphatase inhibitors, primary screen, counter-screen for PP5 inhibitor project, biochemical, fluorescence, OMFP substrate, single point. purified PP1alpha. Serine/threonine-protein phosphatase PP1-alpha catalytic subunit (Homo sapiens), P62136. inhibition, % at 6.7 µM. 320,000 compounds, 0.9% hits;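 active = inhibition above the mean inhibition of all tested compounds plus 3 SD, computed separately for each screening campaign, cut at about 15% in these data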
pPAFAH FP inh = pPAFAH enzyme inhibitors, primary screen, biochemical, fluorescence polarization, human; Platelet-activating factor acetylhydrolase (Homo sapiens), Q13093; recombinant pPAFAH, FP-rhodamine probe fluorescence polarization; inhibition, % at 3.39 µM; 330,000 compounds, 1.5% hits;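 active = inhibition above the mean inhibition across the screen plus 3 SD, cut at about 25% in these data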;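 also: inhibitors block binding of the rhodamine activity-based probe so polarization drops; 0% = enzyme with DMSO and 100% = wells lacking pPAFAH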
Target sequence (Q13093 whole entry, looked up): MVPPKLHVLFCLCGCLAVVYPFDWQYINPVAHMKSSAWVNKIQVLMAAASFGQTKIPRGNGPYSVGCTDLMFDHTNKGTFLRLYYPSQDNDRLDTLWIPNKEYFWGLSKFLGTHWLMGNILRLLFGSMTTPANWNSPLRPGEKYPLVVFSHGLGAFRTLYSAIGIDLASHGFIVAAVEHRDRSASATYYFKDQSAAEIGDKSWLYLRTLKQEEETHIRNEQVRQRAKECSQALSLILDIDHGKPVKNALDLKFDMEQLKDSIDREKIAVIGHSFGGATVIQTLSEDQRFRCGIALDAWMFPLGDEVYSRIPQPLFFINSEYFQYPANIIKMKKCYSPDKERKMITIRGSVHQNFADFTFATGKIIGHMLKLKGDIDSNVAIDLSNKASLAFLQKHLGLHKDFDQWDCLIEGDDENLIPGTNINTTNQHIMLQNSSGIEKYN
PAFAH1B3 FP inh = PAFAH1B3 enzyme inhibitors, primary screen, biochemical, fluorescence polarization, human | 340,000 compounds, 0.28% hits | recombinant PAFAH1B3, FP-rhodamine probe | inhibition, % at 3.39 µM | Platelet-activating factor acetylhydrolase IB subunit alpha1 (Homo sapiens), Q15102;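 active = inhibition above the screen-wide average of all tested compounds plus 3 SD, cut at about 25% in these data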;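 also: 0% = enzyme with DMSO only and 100% = wells lacking PAFAH1B3 protein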
PAFAH2 inh = PAFAH2 enzyme inhibitors, primary screen, biochemical, fluorescence polarization, human; 340,000 compounds, 0.99% hits; recombinant PAFAH2, FP-rhodamine activity probe; inhibition, % at 3.39 µM; AID 492956, 2010;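 active = inhibition above the mean over all tested compounds plus 3 SD, cut at about 30% in these data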;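 also: inhibitors block probe labeling of enzyme so polarization drops; 0% = enzyme with DMSO and 100% = wells lacking PAFAH2 protein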
PP5 primary = PP5 phosphatase inhibitors, primary screen, biochemical, fluorescence; Serine/threonine-protein phosphatase 5 (Homo sapiens), P53041; purified PP5c, OMFP substrate fluorescence; inhibition, % at 6.7 µM; 320,000 compounds, 0.18% hits; AID 1987, 2009;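 active = inhibition above the campaign's mean inhibition across all tested compounds plus 3 SD, cut at about 9.5% in these data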;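 also: 0% = DMSO only and 100% = 100 µM cantharidin control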
PAFAH1B2 FP inh = PAFAH1B2 enzyme inhibitors, primary screen, biochemical, fluorescence polarization, human; inhibition, % at 3.39 µM; recombinant PAFAH1B2, FP-rhodamine activity probe; AID 492953, 2010; Platelet-activating factor acetylhydrolase IB subunit alpha2 (Homo sapiens), P68402; 340,000 compounds, 1.2% hits;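 active = inhibition above the mean of all tested compounds plus 3 SD, cut at about 24% in these data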;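 also: 0% = enzyme with DMSO and 100% = wells lacking PAFAH1B2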
Active calls of the source: *; . = not tested or not shown.

SMILES	PP1 counter	pPAFAH FP inh	PAFAH1B3 FP inh	PAFAH2 inh	PP5 primary	PAFAH1B2 FP inh
COc1ccccc1OCC(=O)Nc1ccc(N2CCCCC2)cc1	1	4	5	6	-3	2
CCCCNC(=O)CSc1nc2c(sc(=S)n2-c2cc(Cl)ccc2OC)c(=O)[nH]1	4	7	1	5	1	0
Cc1cc(OCC(=O)NN2C(=O)c3ccccc3C2=O)ccc1Cl	0	8	0	-2	0	4
CC1(OC(=O)c2cccs2)C(=O)C=C2C=C3CCCN3C=C2C1=O (stereo not drawn)	12	28*	11	22	6	7
CCN(CC)C(=O)N1CCN(S(=O)(=O)c2ccc(C)cc2)CC1	-4	-1	5	5	0	6
Cc1csc(NC(=O)CSc2sc3c(O)cc(=O)[nH]c3c2C#N)n1	14	33*	22	37*	1	16
CC(=O)N1CCCc2cc(S(=O)(=O)N3CCCC(C(=O)NCc4ccccc4Cl)C3)ccc21 (stereo not drawn)	-1	7	3	3	0	3
CCCC(=O)NC(c1ccco1)c1cc(Cl)c2cccnc2c1O (stereo not drawn)	7	30*	12	-3	2	6
CCCCC(=O)Nc1cccc(NC(=O)c2cccnc2Cl)c1	-5	1	1	0	0	4
O=C(Nc1ncn[nH]1)c1ccccc1Br	-4	-1	2	-12	1	3
COc1ccc(Nc2nccc(-c3cccc(N)c3)n2)cc1	-1	5	-1	3	2	4
CC(=NC1CC1)C1=C(O)c2ccccc2C1=O	0	0	2	4	4	-1
CCN(CC(=O)NCc1cccs1)C(=O)/C=C/c1cc(OC)ccc1OC	-5	4	0	1	-2	0
O=C1CCN(S(=O)(=O)c2ccc(Cl)cc2)CC1	-7	-1	7	6	-6	25*
COc1cc2c(cc1OC)C(CCc1ccccc1)=NCC2	-2	-4	4	-3	0	8
O=C(Nc1ccc(N2CCOCC2)cc1)c1ccc(COc2ccccc2)cc1	16*	2	4	-1	1	0
Cc1oc2c(c1C(=O)c1ccc(Cl)cc1)C(=O)C(=O)c1ccccc1-2	.	.	-1	1	.	0
O=C(O)/C(=C\c1ccc(F)cc1)c1ccc(-c2ccccc2)cc1	4	0	7	-2	1	2
O=c1[nH]c(NCCO)nc2c1C1(CCCC1)Cc1ccccc1-2	2	1	10	-9	1	34*
O=C(CNS(=O)(=O)c1ccc(Br)s1)NCCc1ccc(Cl)cc1	4	0	1	-1	2	29*
NC(=O)C1CCN(c2nc(-c3cccc(Cl)c3)cs2)CC1	.	33*	10	-8	.	-1
COc1cc(NC(=O)c2cc3ccccc3cc2O)c(OC)cc1Cl	-2	9	8	6	5	2
O=C(CCN1C(=O)/C(=C/c2ccccc2Cl)SC1=S)Nc1cccnc1	15*	8	14	6	5	4
COCCNC(=O)CCCCCn1c(=S)[nH]c2ccccc2c1=O	-3	3	2	2	-1	6
Cc1cc(OCC(=O)N[C@@H](Cc2ccccc2)c2nc3ccccc3[nH]2)ccc1Cl	-3	0	4	4	1	-4
SMILES	PP1 counter	pPAFAH FP inh	PAFAH1B3 FP inh	PAFAH2 inh	PP5 primary	PAFAH1B2 FP inh
CC(C)(C)c1ccc(OCC(=O)N(Cc2cccs2)C2CCS(=O)(=O)C2)cc1 (stereo not drawn)	-1	3	2	11	1	29*
CCCCCCSc1ccc(-c2nc3ccc(C)cn3c2NCc2ccccc2)cc1OC	13	26*	15	6	3	3
Cc1ccc(C(=O)c2coc3c2C(=O)C(=O)c2ccccc2-3)cc1	6	11	0	0	3	6
CCN(Cc1ccccc1)c1ccc(/C=N/NS(=O)(=O)c2ccc(C)c([N+](=O)[O-])c2)cc1	-3	3	5	1	3	28*
O=C(CN1CCN(Cc2ccc(F)cc2Cl)C1=O)NCCc1ccc(Cl)cc1	-1	34*	0	-6	0	18
CSc1nc(N)nc(SCCS(=O)(=O)c2ccc(Cl)cc2)c1C#N	1	-4	-8	-3	1	25*
Cc1ccccc1NC1=C/C(=N\S(=O)(=O)c2ccc(C(=O)O)cc2)c2ccccc2C1=O	4	22	65*	67*	9	34*
Cc1ccccc1N=Cc1cccc(O)c1O	1	32*	2	3	1	9
COc1cc2cnc(CCCC#N)cc2cc1OC	.	-3	0	0	.	-4
O=C1C(=O)N2C(=C1C(=O)N1CCCCCC1)c1ccccc1CC21CCCC1	1	0	6	3	-1	57*
Cc1cc(=O)[nH]c2ccc(S(=O)(=O)Nc3ccc(O)cc3)cc12	3	-1	7	1	1	3
CCOC(=O)N1CCN(C(=O)COC(=O)Cc2ccc(Cl)cc2)CC1	-3	34*	8	4	-2	5
C#CCCc1cscc1/C=[N+](\[O-])c1ccc(C(=O)OCC)cc1	15*	5	4	-5	-2	-5
CCOC(=O)c1ccccc1NC(=O)COC(=O)C1=COCCO1	7	1	-1	5	1	1
FC(F)(F)c1nc2cc3nc4ccccc4[nH]c3cc2n1	-1	31*	10	0	3	8
Cc1nn(-c2ccccc2)c(C)c1/C=N/NC(=O)CSc1nnc(SCc2cccc3ccccc23)s1	16*	-11	-20	-25	2	-13
CC(C)(C)c1ccc(C(=O)N2CCNCC2)cc1	-1	27*	6	-3	-1	1
CCOC(=O)C1CCCN(C(=O)COC(=O)c2cc(=O)c3ccccc3o2)C1 (stereo not drawn)	-2	-2	9	5	1	-1
O=C(Cc1ccc(Cl)cc1)NNC(=O)C(=O)NC1CCCCC1	.	5	2	7	.	27*
CCCOc1cccc(C2C(C(=O)c3cc4ccccc4o3)=C(O)C(=O)N2c2cc(C)on2)c1 (stereo not drawn)	26*	7	5	12	4	10
COc1ccccc1NC(=O)Cc1cccc2ccccc12	-1	0	6	-3	2	2
CC1C(=O)N2CCCc3cc(NC(=O)COc4ccc(Cl)cc4)cc1c32 (stereo not drawn)	-1	13	9	-2	4	2
